# Test results: the supplement of paper PMC4466140
# How the values were obtained:
# Experiment in all cases: SPOT peptide array binding signal intensity (averaged, normalized) (arbitrary units (background-subtracted, floor 0; scale differs between SH3 domains)); higher = stronger binding of the SH3 domain to the peptide
# AgAbp1 = biological target: AgAbp1
# In short: (§1)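 Detection of bound protein relied on anti-GST antibody, an HRP anti-mouse secondary and luminol, with imaging and quantification in Genespotter. The bound protein was GST-fused SH3 domains from four yeast species, incubated at 10 μg/ml overnight at 4°C in TBS-based blocking buffer on cellulose membranes carrying synthetic 15-mer peptides with cysteines replaced by serines. Binding signal is normalized, background-subtracted spot intensity averaged over replicates, in arbitrary units that differ between domains.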
# AgBbc1 = biological target: AgBbc1
# In short: as §1
# AgBem1-D1 = biological target: AgBem1-D1
# In short: as §1
# AgBzz1-D1 = biological target: AgBzz1-D1
# In short: as §1
# AgBzz1-D2 = biological target: AgBzz1-D2
# In short: as §1
# AgCyk3 = biological target: AgCyk3
# In short: as §1
# AgFus1 = biological target: AgFus1
# In short: as §1
# AgHof1 = biological target: AgHof1
# In short: as §1
# AgHse1 = biological target: AgHse1
# In short: as §1
# AgLsb1 = biological target: AgLsb1
# In short: as §1
# AgLsb4 = biological target: AgLsb4
# In short: as §1
# AgMyo5 = biological target: AgMyo5
# In short: as §1
# AgNbp2 = biological target: AgNbp2
# In short: as §1
# AgRvs167 = biological target: AgRvs167
# In short: as §1
# AgSho1 = biological target: AgSho1
# In short: as §1
# AgSla1-D1-D2 = biological target: AgSla1-D1-D2
# In short: as §1
# AgSla1-D3 = biological target: AgSla1-D3
# In short: as §1
# CaAbp1-D1 = biological target: CaAbp1-D1
# In short: as §1
# CaAbp1-D2 = biological target: CaAbp1-D2
# In short: as §1
# CaBbc1 = biological target: CaBbc1
# In short: as §1
# CaBem1-D1 = biological target: CaBem1-D1
# In short: as §1
# CaBzz1-D1 = biological target: CaBzz1-D1
# In short: as §1
# CaBzz1-D2 = biological target: CaBzz1-D2
# In short: as §1
# CaCyk3 = biological target: CaCyk3
# In short: as §1
# CaFus1 = biological target: CaFus1
# In short: as §1
# CaHof1 = biological target: CaHof1
# In short: as §1
# CaHse1 = biological target: CaHse1
# In short: as §1
# CaLsb1 = biological target: CaLsb1
# In short: as §1
# CaLsb4 = biological target: CaLsb4
# In short: as §1
# CaMyo5 = biological target: CaMyo5
# In short: as §1
# CaNbp2 = biological target: CaNbp2
# In short: as §1
# CaRvs167 = biological target: CaRvs167
# In short: as §1
# CaRvs167-3 = biological target: CaRvs167-3
# In short: as §1
# CaSho1 = biological target: CaSho1
# In short: as §1
# CaSla1-D1-D2 = biological target: CaSla1-D1-D2
# In short: as §1
# CaSla1-D3 = biological target: CaSla1-D3
# In short: as §1
# ScAbp1 = biological target: ScAbp1
# In short: as §1
# ScBbc1 = biological target: ScBbc1
# In short: as §1
# ScBem1-D1 = biological target: ScBem1-D1
# In short: as §1
# ScBzz1-D1 = biological target: ScBzz1-D1
# In short: as §1
# ScBzz1-D2 = biological target: ScBzz1-D2
# In short: as §1
# ScCyk3 = biological target: ScCyk3
# In short: as §1
# ScFus1 = biological target: ScFus1
# In short: as §1
# ScHof1 = biological target: ScHof1
# In short: as §1
# ScHse1 = biological target: ScHse1
# In short: as §1
# ScLsb1 = biological target: ScLsb1
# In short: as §1
# ScLsb2 = biological target: ScLsb2
# In short: as §1
# ScLsb3 = biological target: ScLsb3
# In short: as §1
# ScLsb4 = biological target: ScLsb4
# In short: as §1
# ScMyo3 = biological target: ScMyo3
# In short: as §1
# ScMyo5 = biological target: ScMyo5
# In short: as §1
# ScNbp2 = biological target: ScNbp2
# In short: as §1
# ScPex13 = biological target: ScPex13
# In short: as §1
# ScRvs167 = biological target: ScRvs167
# In short: as §1
# ScSho1 = biological target: ScSho1
# In short: as §1
# ScSla1-D1-D2 = biological target: ScSla1-D1-D2
# In short: as §1
# ScSla1-D3 = biological target: ScSla1-D3
# In short: as §1
# SpAbp1-D1 = biological target: SpAbp1-D1
# In short: as §1
# SpBbc1 = biological target: SpBbc1
# In short: as §1
# SpBzz1-D1 = biological target: SpBzz1-D1
# In short: as §1
# SpBzz1-D2 = biological target: SpBzz1-D2
# In short: as §1
# SpCyk3 = biological target: SpCyk3
# In short: as §1
# SpHof1 = biological target: SpHof1
# In short: as §1
# SpHof1-2 = biological target: SpHof1-2
# In short: as §1
# SpHof1-3 = biological target: SpHof1-3
# In short: as §1
# SpHse1 = biological target: SpHse1
# In short: as §1
# SpLsb1 = biological target: SpLsb1
# In short: as §1
# SpLsb4 = biological target: SpLsb4
# In short: as §1
# SpMyo1 = biological target: SpMyo1
# In short: as §1
# SpNbp2 = biological target: SpNbp2
# In short: as §1
# SpPex13 = biological target: SpPex13
# In short: as §1
# SpRvs167 = biological target: SpRvs167
# In short: as §1
# SpSla1-D1-D2 = biological target: SpSla1-D1-D2
# In short: as §1
# SpSla1-D3 = biological target: SpSla1-D3
# In short: as §1
binder,measurement,setting,value
MARRRLPDRPPNGIG,SPOT peptide array binding signal intensity,AgAbp1,546
same,SPOT peptide array binding signal intensity,AgBbc1,428
same,SPOT peptide array binding signal intensity,AgBem1-D1,143
same,SPOT peptide array binding signal intensity,AgBzz1-D1,55
same,SPOT peptide array binding signal intensity,AgBzz1-D2,95
same,SPOT peptide array binding signal intensity,AgCyk3,16
same,SPOT peptide array binding signal intensity,AgFus1,148
same,SPOT peptide array binding signal intensity,AgHof1,112
same,SPOT peptide array binding signal intensity,AgHse1,216
same,SPOT peptide array binding signal intensity,AgLsb1,158
same,SPOT peptide array binding signal intensity,AgLsb4,2490
same,SPOT peptide array binding signal intensity,AgMyo5,≤ 0
same,SPOT peptide array binding signal intensity,AgNbp2,410
same,SPOT peptide array binding signal intensity,AgRvs167,487
same,SPOT peptide array binding signal intensity,AgSho1,636
same,SPOT peptide array binding signal intensity,AgSla1-D1-D2,179
same,SPOT peptide array binding signal intensity,AgSla1-D3,16.5
same,SPOT peptide array binding signal intensity,CaAbp1-D1,1170
same,SPOT peptide array binding signal intensity,CaAbp1-D2,788
same,SPOT peptide array binding signal intensity,CaBbc1,1100
same,SPOT peptide array binding signal intensity,CaBem1-D1,184
same,SPOT peptide array binding signal intensity,CaBzz1-D1,308
same,SPOT peptide array binding signal intensity,CaBzz1-D2,102
same,SPOT peptide array binding signal intensity,CaCyk3,290
same,SPOT peptide array binding signal intensity,CaFus1,280
same,SPOT peptide array binding signal intensity,CaHof1,5.25
same,SPOT peptide array binding signal intensity,CaHse1,89
same,SPOT peptide array binding signal intensity,CaLsb1,6.75
same,SPOT peptide array binding signal intensity,CaLsb4,2570
same,SPOT peptide array binding signal intensity,CaMyo5,22.5
STKKPRPPVKSKPKH,SPOT peptide array binding signal intensity,AgAbp1,553
same,SPOT peptide array binding signal intensity,AgBbc1,104
same,SPOT peptide array binding signal intensity,AgBem1-D1,1
same,SPOT peptide array binding signal intensity,AgBzz1-D1,72
same,SPOT peptide array binding signal intensity,AgBzz1-D2,38
same,SPOT peptide array binding signal intensity,AgCyk3,≤ 0
same,SPOT peptide array binding signal intensity,AgFus1,9
same,SPOT peptide array binding signal intensity,AgHof1,1.25
same,SPOT peptide array binding signal intensity,AgHse1,71.5
same,SPOT peptide array binding signal intensity,AgLsb1,≤ 0
same,SPOT peptide array binding signal intensity,AgLsb4,4
same,SPOT peptide array binding signal intensity,AgMyo5,3.25
same,SPOT peptide array binding signal intensity,AgNbp2,9
same,SPOT peptide array binding signal intensity,AgRvs167,1.83
same,SPOT peptide array binding signal intensity,AgSho1,23
same,SPOT peptide array binding signal intensity,AgSla1-D1-D2,7
same,SPOT peptide array binding signal intensity,AgSla1-D3,≤ 0
same,SPOT peptide array binding signal intensity,CaAbp1-D1,1410
same,SPOT peptide array binding signal intensity,CaAbp1-D2,1100
same,SPOT peptide array binding signal intensity,CaBbc1,292
same,SPOT peptide array binding signal intensity,CaBem1-D1,4
same,SPOT peptide array binding signal intensity,CaBzz1-D1,104
same,SPOT peptide array binding signal intensity,CaBzz1-D2,104
same,SPOT peptide array binding signal intensity,CaCyk3,2
same,SPOT peptide array binding signal intensity,CaFus1,29
same,SPOT peptide array binding signal intensity,CaHof1,1.25
same,SPOT peptide array binding signal intensity,CaHse1,≤ 0
same,SPOT peptide array binding signal intensity,CaLsb1,0.5
same,SPOT peptide array binding signal intensity,CaLsb4,≤ 0
same,SPOT peptide array binding signal intensity,CaMyo5,2.5
same,SPOT peptide array binding signal intensity,CaNbp2,21
same,SPOT peptide array binding signal intensity,CaRvs167,0.333
same,SPOT peptide array binding signal intensity,CaRvs167-3,6.25
same,SPOT peptide array binding signal intensity,CaSho1,19.5
same,SPOT peptide array binding signal intensity,CaSla1-D1-D2,318
same,SPOT peptide array binding signal intensity,CaSla1-D3,≤ 0
same,SPOT peptide array binding signal intensity,ScAbp1,2130
same,SPOT peptide array binding signal intensity,ScBbc1,5.5
same,SPOT peptide array binding signal intensity,ScBem1-D1,14
same,SPOT peptide array binding signal intensity,ScBzz1-D1,4.5
same,SPOT peptide array binding signal intensity,ScBzz1-D2,13
same,SPOT peptide array binding signal intensity,ScCyk3,≤ 0
same,SPOT peptide array binding signal intensity,ScFus1,≤ 0
same,SPOT peptide array binding signal intensity,ScHof1,≤ 0
same,SPOT peptide array binding signal intensity,ScHse1,110
same,SPOT peptide array binding signal intensity,ScLsb1,0.5
same,SPOT peptide array binding signal intensity,ScLsb2,3
same,SPOT peptide array binding signal intensity,ScLsb3,153
same,SPOT peptide array binding signal intensity,ScLsb4,1
same,SPOT peptide array binding signal intensity,ScMyo3,5.5
same,SPOT peptide array binding signal intensity,ScMyo5,≤ 0
same,SPOT peptide array binding signal intensity,ScNbp2,22
same,SPOT peptide array binding signal intensity,ScPex13,≤ 0
same,SPOT peptide array binding signal intensity,ScRvs167,≤ 0
same,SPOT peptide array binding signal intensity,ScSho1,269
same,SPOT peptide array binding signal intensity,ScSla1-D1-D2,34.5
same,SPOT peptide array binding signal intensity,ScSla1-D3,16.8
same,SPOT peptide array binding signal intensity,SpAbp1-D1,193
same,SPOT peptide array binding signal intensity,SpBbc1,8
same,SPOT peptide array binding signal intensity,SpBzz1-D1,47
same,SPOT peptide array binding signal intensity,SpBzz1-D2,2
same,SPOT peptide array binding signal intensity,SpCyk3,≤ 0
same,SPOT peptide array binding signal intensity,SpHof1,11.8
same,SPOT peptide array binding signal intensity,SpHof1-2,3.5
same,SPOT peptide array binding signal intensity,SpHof1-3,274
same,SPOT peptide array binding signal intensity,SpHse1,44.5
same,SPOT peptide array binding signal intensity,SpLsb1,383
same,SPOT peptide array binding signal intensity,SpLsb4,30
same,SPOT peptide array binding signal intensity,SpMyo1,≤ 0
same,SPOT peptide array binding signal intensity,SpNbp2,≤ 0
same,SPOT peptide array binding signal intensity,SpPex13,≤ 0
same,SPOT peptide array binding signal intensity,SpRvs167,≤ 0
same,SPOT peptide array binding signal intensity,SpSla1-D1-D2,8
same,SPOT peptide array binding signal intensity,SpSla1-D3,≤ 0
